Shown are actives, neighbours in structure and some others; about 4.2% of the full set was active somewhere.
12-LOX inh: ALOX12 (human) lipoxygenase inhibition. purified 12hLO, xylenol orange hydroperoxide absorbance. Potency, µM (doses to about 108 µM), usual class: inhibitors. 580,000 tested, 1.1% active
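Purified human 12hLO at 150 nM in 25 mM Hepes, 0.01% Triton X-100, pH 7.0, preincubated 15 min at room temperature with compound. Reaction started with 40 uM arachidonic acid, 30 min at room temperature. Hydroperoxide measured by Fe-xylenol orange, 573/405 nm absorbance ratio.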
Sfp PPTase inh: inhibitors of Bacillus subtilis Sfp phosphopantetheinyl transferase; 310,000 tested, 3.5% active; Potency, µM, actives largely listed as inhibitors; Biochemical Sfp PPTase activity, qHTS; Q9F4F7;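 note: the enzyme is Sfp with the accession as filed and its product quenches rhodamine fluorescence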
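Sfp 15 nM + cpd, 15 min RT; start w/ rhodamine-CoA 5 uM, BHQ-2-YbbR 12.5 uM (final); 50 mM Hepes pH 7.6, 10 mM MgCl2, 0.01% NP-40, 0.01% BSA; read 525/598 nm at 0 and 30 min.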
PLK1 PBD inh: PLK1 (human) polo-box domain binding inhibition | P53350 | Potency, µM, actives largely listed as inhibitors | 360,000 tested, 2.8% active | Plk1 PBD binding of FITC phosphopeptide, fluorescence polarization; note: series mostly up to about 57 µM; nearly all actives have a fitted effect of over 65% in size
VDR inhibitor: blocks the human vitamin D receptor; Potency, µM, usual class: inhibitors; VDR-SRC2-3 peptide fluorescence polarization, 2 h; 400,000 tested, 0.93% active; P11473
Target sequence (P11473 whole entry, looked up): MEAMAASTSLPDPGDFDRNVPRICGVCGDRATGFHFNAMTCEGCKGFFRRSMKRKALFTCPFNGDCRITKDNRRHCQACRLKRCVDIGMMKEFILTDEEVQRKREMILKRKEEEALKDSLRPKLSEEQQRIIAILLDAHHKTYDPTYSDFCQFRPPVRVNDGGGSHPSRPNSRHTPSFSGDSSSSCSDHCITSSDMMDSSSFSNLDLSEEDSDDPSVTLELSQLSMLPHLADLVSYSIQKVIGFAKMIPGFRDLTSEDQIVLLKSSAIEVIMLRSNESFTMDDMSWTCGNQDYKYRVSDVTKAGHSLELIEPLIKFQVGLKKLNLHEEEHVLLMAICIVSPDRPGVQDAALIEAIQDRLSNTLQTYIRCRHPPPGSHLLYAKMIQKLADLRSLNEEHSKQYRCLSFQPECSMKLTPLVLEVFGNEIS
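Fluorescence polarization assay of small-molecule disruption of VDR binding to coregulator peptide SRC2-3. Compounds and controls pin-transferred, then read after 2 h incubation at ambient room temperature.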
Numbers stand for hits; n = inactive; u = inconclusive; x = no result shown; ! = a repeat was not active. Calls come from the whole dose curve; as a rule, active = well fitted curve in the direction sought with a large enough effect; inconclusive = small, poorly fitted or top-dose-only effect, or another doubt; inactive = no such curve, though single readings can be large; an effect the other way counts as inactive or inconclusive.

SMILES	12-LOX inh	Sfp PPTase inh	PLK1 PBD inh	VDR inhibitor
Cc1cc(C(=O)N/N=C/c2ccccn2)n[nH]1	n	40µM	n	n
Cn1cc(CN2CCCC(C(=O)N3CCOCC3)C2)c(-c2ccc(C3CCCCC3)cc2)n1 (stereo not given)	n	x	x	x
Cc1cccc(-c2nsc(SCC(=O)Nc3nccs3)n2)c1	u	50.1µM	18.9µM	n
CC1=CC(c2ccc(Cl)cc2)n2nc(NC(=O)c3ccccc3)nc2N1 (stereo not given)	n	n	n	n
CC(C)c1cc(C(=O)Nc2sc3c(c2C#N)CCC3)no1	n	u	23.8µM	n
O=S(=O)(/N=C/c1cccs1)c1ccccc1	n	x	x	x
CC(=O)Nc1ccc(C=NNc2ccc(S(=O)(=O)Nc3ccccc3C(=O)O)cc2[N+](=O)[O-])cc1	u	x	21.2µM	u
CCOC(=O)c1c(-c2ccccc2)csc1NC(=O)c1cc(-c2cccc(Cl)c2)on1	n	x	x	u
Clc1ccc(-n2ncc3c(NC4CCCCCCCCCCC4)ncnc32)cc1	n	x	x	x
Cc1ccc(-c2cc(C(=O)NCc3ccco3)c3ccccc3n2)o1	n	45µM	u	n
COc1ccc(-c2cc(-c3ccco3)[nH]c(=O)c2C#N)cc1OC	u	22µM	u	n
COC(=O)C1=C(C)NC(=O)/C1=C\c1cc(C)n(-c2cccc(C)c2)c1C	u	u	n	n
COc1ccccc1NC(=S)NC1CCC(CC2CCC(NC(=S)Nc3ccccc3OC)CC2)CC1 (stereo not given)	32µM	n	n	n
COc1ccc(CCNC(=O)N2CCOCC2)cc1	n	n	n	n
N#CC1=C(SCc2ccccc2)NC2=C(C(=O)CCC2)C1c1ccc2c(c1)OCO2 (stereo not given)	n	u	u	u
COc1ccc(-c2noc(CN3CCN(C(=O)c4cccs4)CC3)n2)c(OC)c1OC	n	n	21µM	n
COc1ccc(C(=O)C2CCCN(Cc3c(O)cccc3OC)C2)cc1OC (stereo not given)	n	n	n	n
CC1CCCCC12NC(=S)N(c1ccccc1)N2 (stereo not given)	5.01µM	17.8µM	n	n
O=C(NCc1ccco1)C1CC(c2c(Cl)cccc2Cl)=NO1 (stereo not given)	n	79.4µM	n	n
C/C(=N\NC(=S)NCc1ccccc1)c1ccc(Cl)s1	u	n	n	n
COc1ccc(/C=C2\CCc3ccccc3C2=O)cc1Cn1nc(C)cc1C	n	20µM	n	n
Cc1cc(C)nc(SC2=CS(=O)(=O)c3ccccc32)n1	n	n	n	n
O=C(CN1CCN(c2ccc(O)cc2)CC1)Nc1ccc(SC(F)F)cc1	u	35.5µM	n	n
Cc1cc(C(=O)NCCN(C)C)c2ccccc2n1	n	x	x	x
COc1ccc(-n2c(N)c(C(=O)NCC3CCCO3)sc2=S)cc1 (stereo not given)	n	n	n	n
SMILES	12-LOX inh	Sfp PPTase inh	PLK1 PBD inh	VDR inhibitor
COc1cc2c(cc1OC)CN(C(=O)c1cccc([N+](=O)[O-])c1)CC2	u	n	27µM	79µM
CC(=O)Nc1nnc(-c2ccc(Cl)s2)o1	n	n	n	n
Cc1cc(-c2n[nH]c(=S)o2)c(C)n1-c1ccccc1	u	n	n	n
CCOC(=O)Cc1nn[nH]n1	n	u	n	n
COc1ccc(C)cc1NC(=O)C1C2C=CC(C2)C1C(=O)O (stereo not given)	n	n	n	n
Cc1n[nH]c(=S)n(NC(=O)/C=C/C(=O)Nn2c(=S)[nH]nc(C)c2=O)c1=O	u	u	n	n
O=C(NC(=O)c1c(F)cccc1F)O/N=C1\CCCc2occc21	n	n	n	n
CC(C)c1cccc(C(C)C)c1NC(=O)CNCc1ccccc1F	n	45µM	n	n
CCN1C(=O)c2cccc3cccc1c23	n	16µM	21µM	n
COc1ccccc1NC(=S)NC(=O)Cc1ccc(Cl)cc1	n	n	n	n
Cc1cc(CN(C)C(=O)CC2C(=O)NCCN2Cc2c(F)cccc2Cl)n[nH]1 (stereo not given)	n	50µM	n	n
O=C(Nc1nccs1)C(Br)C(Br)c1ccccc1 (stereo not given)	n	50µM	0.95µM	28µM
